Source: PubChem
KB-3-1 cytotox = kills parental KB-3-1 adenocarcinoma cells. KB-3-1 viability, CellTiter-Glo ATP luminescence, 72 h. Potency, µM (doses to about 46.1 µM), hits mostly cytotoxic. 400,000 tested, 1.4% active. AID 1347075; also: nearly all actives have a fitted effect of over 60% in size
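Multi-concentration cytotoxicity screen in KB-3-1 cells grown in DMEM lacking phenol red with 10% FBS. After 72 h at 37 °C with compound, ATP-dependent luminescence was recorded.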
MCF10A rerep = inducers of DNA re-replication in MCF 10A breast cells. AID 624296. 350,000 tested, 2.9% active. MCF 10A DNA re-replication, Hoechst nuclear intensity, 48 h. Potency, µM (top dose mostly 46.1 µM), actives largely listed as activators; also: nearly all actives have a fitted effect of over 50% in size
ELG1 repair inh = blocks ELG1-dependent DNA repair in HEK293T cells; AID 504467; HEK293T ELG1-luciferase reporter, luminescence, 16 h; DNA damage induced by 5-fluorouridine; 330,000 tested, 2.3% active; Potency, µM (highest dose often 46.1 µM), actives largely listed as inhibitors; also: nearly all actives have a fitted effect of over 55% in size
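Overnight (16 hr) co-exposure of 2,000 cells/well to 5-fluorouridine and compound at 37 °C preceded detection. Luciferase was quantified via ONE-Glo luminescence; loss of signal denotes inhibition.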
SW480 rereplic = inducers of DNA re-replication in SW480 colon cancer cells; SW480 DNA re-replication, Hoechst DNA content imaging, 48 h; Potency, µM (titrated, usually from 46.1 µM), actives largely listed as activators; 340,000 tested, 1.8% active; AID 624297; also: nearly all actives have a fitted effect of over 55% in size
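Quantitative HTS format with DMSO vehicle controls; 48 hr drug incubation at 37 C, then 40 min Hoechst staining and scanning imager measurement at 405 nm excitation.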
KB-V1 MDR tox = KB-V1 MDR subline cytotoxicity. KB-V1 MDR cells viability, CellTiter-Glo, 72 h. Potency, µM (doses to about 46.1 µM), actives largely listed as cytotoxic. 400,000 tested, 3.4% active. AID 1347076; also: nearly all actives have a fitted effect of over 60% in size
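Compound-treated KB-V1 multidrug-resistant cells, 72 h, 37 degrees C; viability by CellTiter-Glo. Fitted qHTS curves give the values.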
Numbers stand for hits; 0 = inactive; ? = inconclusive; - = no result given; [ ] = another dose, or the depositor's remark. In the library only some 8.1% were active in any assay of this set; here they are far more common. Calls follow the shape of the dose curve; as a rule, active = well fitted curve in the direction sought with a large enough effect; inconclusive = small, poorly fitted or top-dose-only effect, or another doubt; inactive = no such curve, though single readings can be large; an effect the other way counts as inactive or inconclusive.

SMILES	KB-3-1 cytotox	MCF10A rerep	ELG1 repair inh	SW480 rereplic	KB-V1 MDR tox
CCOC(=O)c1ccc(NC(=O)c2nc[nH]c2C(=O)NCCCCCNC(=O)OC(C)(C)C)cc1	?	0	16µM	0	?
O=C(c1cccnc1)N1CCN(Cc2cccc(F)c2)CC1	0	?	0	?	0
COc1ccc(/C=N/NC(=O)CCn2cnc(-c3ccccc3)c2-c2ccccc2)cc1	5.17µM	1.64µM	?	3.26µM	0
CCOC(=O)C1CCN(C(=O)COC(=O)CSc2ccc([N+](=O)[O-])cc2)CC1	0	0	0	0	?
Cc1cc(C)c(NC(=S)NC(NC(=O)c2ccccc2)C(Cl)(Cl)Cl)c(C)c1 (configuration not stated)	?	0	?	?	?
Cc1ccc(C)c(N(C(=O)CNC(=O)c2ccco2)C(C(=O)NC2CCCCC2)c2cccnc2)c1 (configuration not stated)	0	0	0	0	0
Cc1c(CN2CCCC(CO)(Cc3cccc(Cl)c3)C2)cnn1C (configuration not stated)	0	0	0	0	0
CN(C)c1ccc2nc3ccc(=[N+](C)C)cc-3sc2c1	?	0	0.73µM	?	?
COc1cccc(N(C(=O)CCl)C(C(=O)NCCc2ccccc2)c2cccs2)c1 (configuration not stated)	?	16µM	16µM	?	?
COCCCNC(=S)N/N=C/c1ccc(N(C)C)cc1Cl	0	?	?	29µM	0
O=C(Nc1ccc(F)cc1F)c1ccc(-c2ccccc2)s1	0	-	-	-	?
CCOC(=O)c1sc2nc(CC(=O)OC)nc(NCc3ccc(Cl)cc3)c2c1C	0	0	5.8µM	0	?
O=C(COc1ccccc1)Nc1nc(-c2cccs2)cs1	0	0	0	0	0
CCOCCCn1c(SC(C)C(=O)NCC2CCCO2)nc2sc(C)c(C)c2c1=O (configuration not stated)	0	0	0	0	0
O=C(Nc1ccc(S(=O)(=O)N2CCCCC2c2cccnc2)cc1)c1ccc(F)cc1 (configuration not stated)	?	-	-	-	0
COC(=O)C1=C(O)C(C(=O)OC)C(c2ccc(C)cc2)C(C#N)(C#N)C1c1ccc(C)cc1 (configuration not stated)	7.3µM	?	?	?	?
Cc1cccc(-n2c(N)cc(=O)nc2SCC(=O)NC2CCCCC2)c1	0	0	0	0	0
COc1ccc(C(=O)C(Cc2cc(C(C)=O)ccc2OC)N2CCCC2)cc1 (configuration not stated)	0	0	0	0	0
O=C(OCC(=O)N1CCCC1)c1c[nH]c2ccccc12	0	0	?	0	0
C=CS(=O)(=O)c1c2cc(OC)ccc2nc2ccc(OC)cc12	?	?	-	21µM	21µM
O=C(Nc1cccc(Br)c1)c1ccccc1-c1ccccc1	0	?	0	0	?
COc1cc(C(=O)Nc2ccc(NC(=O)c3ccccc3)nc2)cc(OC)c1OC	0	0	?	0	?
O=C(NCC(=O)N1CCN(C/C=C/c2ccccc2)CC1)c1ccc(Br)cc1	0	0	21µM	0	?
COc1ccc(-c2csc(N(CCc3ccccc3)C(=O)COc3ccccc3)n2)cc1	0	0	0	0	16µM
CC(=O)OCCN(CCOC(C)=O)c1c(C)[nH]c(=O)[nH]c1=O	0	0	0	0	0
SMILES	KB-3-1 cytotox	MCF10A rerep	ELG1 repair inh	SW480 rereplic	KB-V1 MDR tox
COc1cccc(-n2c(C)nc3c(cnn3-c3ccc(C)cc3)c2=O)c1	0	0	?	0	0
OCCCn1c(CCCNc2nc(-c3cccc(Br)c3)cs2)nc2cc(Cl)c(N3CCCCC3)cc21	0	?	0	0	0
CC(=O)c1cccc(NC(=O)CSCc2ccc(Br)cc2)c1	0	0	0	0	18µM
Cc1c(Cl)cccc1NC(=O)N1CCOc2ccccc21	0	-	-	-	?
Cc1ccc(-n2c(=O)c3cc4c(=O)n(-c5ccc(C)c(C)c5)c(=O)c4c(C(=O)c4ccc(C(=O)O)cc4)c3c2=O)cc1C	0	?	0	0	0
CC1=CCC(C(=O)N/N=C/c2cccs2)C(c2ccc(F)cc2)C1 (configuration not stated)	?	?	0	0	?
CN(C(=O)CS(=O)(=O)c1cn(CC(=O)N2CCOCC2)c2ccccc12)c1ccccc1	0	0	0	0	0
CS(=O)(=O)N1CCc2cc(S(=O)(=O)N3CCN(Cc4ccc5c(c4)OCO5)CC3)ccc21	0	0	?	0	21µM
CCC(=O)N1CCc2cc(OC)c(OC)cc2C1COc1ccc(C(=O)OC)cc1 (configuration not stated)	0	0	2.59µM	0	0
O=C(OCCNc1nc(-c2ccccc2)nc2ccccc12)c1cccnc1	0	0	?	0	?
O=C(O)c1ccccc1NCc1cccnc1	0	0	-	0	0
Cc1ccc2nc(NC(=O)C3CCN(S(=O)(=O)c4cccc5nsnc45)CC3)sc2c1	0	0	16µM	0	?
CCOC(=O)c1nnn(CC(=O)N2N=C(c3cccc4ccccc34)CC2c2ccccc2)c1C(=O)OCC (configuration not stated)	0	0	?	0	0
Cc1cc(=O)oc2ccc(OC(=O)CN3C(=O)c4cccc([N+](=O)[O-])c4C3=O)cc12	0	0	?	?	0
O=C(/C=C/c1ccc([N+](=O)[O-])cc1)OCC(=O)N1CCOCC1	-	18µM	0	0	-
Cc1c(N)cc(N)cc1C(=O)O	0	0	0	0	0
O=C(NC(=S)Nc1ccccc1)c1cncc(C#Cc2ccccc2)c1	0	0	0	0	?
CC(C)(C)OC(=O)[C@H](Cc1ccccc1)NC(=O)c1[nH]cnc1C(=O)Nc1cccc(Cl)c1	?	15µM	?	0[9.22 µM]	?
COc1cc(S(=O)(=O)N(C)C)ccc1Br	0	0	0	0	0
COc1ccc(Nc2nc(N)nc(CCl)n2)cc1	?	?	?	3.3µM	?
CCC(=O)N1Cc2cc(C(=O)Nc3nccs3)nc(-c3cccc(-c4ccccc4OC)c3)c2[C@@H]1CCO	0	-	-	-	23.1µM
c1ccc2nc(-c3cc4ccccc4s3)ccc2c1	0	-	-	-	0
CN(C)c1ccc(C=C2SC(=S)NC2=O)cc1	0	0	-	0	0
CC(=O)N/C(=C\c1ccccc1)C(=O)OCC(=O)Nc1ccc(C)c(S(=O)(=O)N(C)C)c1	0	0	0	5.8µM	?
CCOC(=O)Cc1ccc(NC(=O)c2ccc(C(C)(C)C)cc2)cc1	?	0[9.22 µM]	18.4µM	0	?
SMILES	KB-3-1 cytotox	MCF10A rerep	ELG1 repair inh	SW480 rereplic	KB-V1 MDR tox
COc1cc2sc(C)nc2c2ccccc12	0	0	0	0	0
Nc1nc2cc3c(cc2cc1C(=O)NCc1ccc(F)cc1)OCO3	7.31µM	-	-	-	0
CCc1nc(-c2ccc(OC)c(OC)c2)cc2cc(OC)c(OC)cc12	0	0	26µM	0	?
CCOC(=O)N1CCN(C(=O)C(c2ccccc2)c2ccccc2)CC1	0	?	0	?	4.1µM
Cc1noc(C)c1S(=O)(=O)N1CCC(C(=O)Nc2ccc(OC(F)(F)F)cc2)CC1	0	15.8µM	?	0	0
C=CCn1c(N2CCCCCC2)nc2c1c(=O)n(C)c(=O)n2C	0	0	?	0	16µM
